Laboratory results as given in PubChem BioAssay (NCI).
Where “and” joins values, the source holds several entries; their conditions need not be identical. Equal values may be shown once. This is part of a sample that, as a whole, favours compounds with a hit. Of some 83,000 tested, about 20% had one in any assay.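 Plates (96-well) were seeded with cells, treated with compound at one concentration, and incubated for 48 hours before percent growth was determined.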 Calls of active or inactive are those of the source. The calls were made as follows: active = growth percent below 10; inactive = the rest.

Columns and labels:
Assay in all cases: NCI-60 one-dose screen, 48 h (100 = growth as untreated, 0 = no growth, -100 = all killed)
Conditions in all cases: 10 µM unless noted
SR leukemia = test system: SR leukemia
RPMI-8226 leukemia = test system: RPMI-8226 leukemia
OVCAR-8 ovarian = test system: OVCAR-8 ovarian
OVCAR-5 ovarian = test system: OVCAR-5 ovarian
OVCAR-4 ovarian = test system: OVCAR-4 ovarian
SK-OV-3 ovarian = test system: SK-OV-3 ovarian
IGROV1 ovarian = test system: IGROV1 ovarian
OVCAR-3 ovarian = test system: OVCAR-3 ovarian
HS 578T breast = test system: HS 578T breast
NCI/ADR-RES ovarian = test system: NCI/ADR-RES ovarian
T-47D breast = test system: T-47D breast
BT-549 breast = test system: BT-549 breast
MDA-MB-435 melanoma = test system: MDA-MB-435 melanoma
SW-620 colon = test system: SW-620 colon
MCF7 breast = test system: MCF7 breast
HCT-116 colon = test system: HCT-116 colon
HCC-2998 colon = test system: HCC-2998 colon
KM12 colon = test system: KM12 colon

Measured: growth

C=C(c1ccc(C(=O)O)cc1)c1cc2c(cc1C)C(C)(C)CCC2(C)C
inactive: SR leukemia 46.1% and 84.9% | OVCAR-8 ovarian 77% and 80.6% | OVCAR-5 ovarian 91% and 79.7% | OVCAR-4 ovarian 95.4% and 86.9% | SK-OV-3 ovarian 88.7% and 77.8% | IGROV1 ovarian 98.9% and 79.8% | OVCAR-3 ovarian 88.8% and 82.6% | HS 578T breast 126% and 68.1% | NCI/ADR-RES ovarian 71.9% and 72.9% | T-47D breast 93.8% and 75.7% | BT-549 breast 55.4% | MDA-MB-435 melanoma 95.9% and 84% | SW-620 colon 113% and 97.6% | MCF7 breast 75.9% and 63.6% | HCT-116 colon 71.3% and 50% | HCC-2998 colon 78.6% and 76.1% | KM12 colon 59.2% and 36.3%
2.66% (active) and 61% (inactive): RPMI-8226 leukemia

COc1cc(CO)cc2cc3ccccc3nc12
inactive: SR leukemia 96% | RPMI-8226 leukemia 101% | OVCAR-8 ovarian 101% | OVCAR-5 ovarian 106% | OVCAR-4 ovarian 107% | SK-OV-3 ovarian 109% | IGROV1 ovarian 106% | OVCAR-3 ovarian 110% | HS 578T breast 108% | NCI/ADR-RES ovarian 111% | T-47D breast 101% | BT-549 breast 102% | MDA-MB-435 melanoma 104% | SW-620 colon 102% | MCF7 breast 79.9% | HCT-116 colon 98.5% | HCC-2998 colon 106% | KM12 colon 102%

CN1C(=O)N(C)C2(c3ccccc3)N(CC(=O)Nc3ccccc3O)C(=O)NC12c1ccccc1 (centres undefined)
inactive: SR leukemia 112% | RPMI-8226 leukemia 106% | OVCAR-8 ovarian 102% | OVCAR-5 ovarian 104% | OVCAR-4 ovarian 99.3% | SK-OV-3 ovarian 100% | IGROV1 ovarian 101% | OVCAR-3 ovarian 103% | HS 578T breast 105% | NCI/ADR-RES ovarian 99.8% | T-47D breast 98.5% | BT-549 breast 104% | MDA-MB-435 melanoma 106% | SW-620 colon 97.4% | MCF7 breast 101% | HCT-116 colon 98.3% | HCC-2998 colon 118% | KM12 colon 105%

O=C(NNC(=S)Nc1ccccc1)c1ccncc1
inactive: SR leukemia 99.2% | RPMI-8226 leukemia 96.8% | OVCAR-8 ovarian 104% | OVCAR-5 ovarian 107% | OVCAR-4 ovarian 116% | SK-OV-3 ovarian 118% | IGROV1 ovarian 106% | OVCAR-3 ovarian 114% | HS 578T breast 132% | NCI/ADR-RES ovarian 105% | T-47D breast 109% | BT-549 breast 88.1% | MDA-MB-435 melanoma 112% | SW-620 colon 113% | MCF7 breast 94.2% | HCT-116 colon 104% | HCC-2998 colon 109% | KM12 colon 107%

O=C(CCN1CCOCC1)Nc1cccc(-n2cc(-c3ccncc3)c(-c3ccc(Cl)c(O)c3)n2)c1
active: HS 578T breast 7.21% | MDA-MB-435 melanoma -64.1%
inactive: SR leukemia 16.8% | RPMI-8226 leukemia 17.1% | OVCAR-8 ovarian 39.5% | OVCAR-5 ovarian 62.2% | OVCAR-4 ovarian 66.5% | SK-OV-3 ovarian 25.1% | IGROV1 ovarian 51.8% | OVCAR-3 ovarian 14.3% | NCI/ADR-RES ovarian 21.5% | T-47D breast 38.3% | BT-549 breast 11.6% | SW-620 colon 23.4% | MCF7 breast 11.4% | HCT-116 colon 21.1% | HCC-2998 colon 66.9% | KM12 colon 23.7%

O=C1OCC2=C1C(c1cccc(C(F)(F)F)c1)c1cc3c(cc1N2CCO)CCC3 (centres undefined)
inactive: SR leukemia 11.1% | RPMI-8226 leukemia 17.9% | OVCAR-5 ovarian 36.1% | OVCAR-4 ovarian 52.3% | IGROV1 ovarian 23.5% | HS 578T breast 28% | NCI/ADR-RES ovarian 17.7% | T-47D breast 75% | BT-549 breast 22% | SW-620 colon 24% | MCF7 breast 16.3% | HCC-2998 colon 11.2%
active: OVCAR-8 ovarian 5.39% | SK-OV-3 ovarian 5.48% | OVCAR-3 ovarian -17.8% | MDA-MB-435 melanoma -44.3% | HCT-116 colon 4.17% | KM12 colon 4.92%

CCOC(=O)CC1CSC(c2cccc(Cl)c2)=N1 (centres undefined)
inactive: SR leukemia 92% | RPMI-8226 leukemia 104% | OVCAR-8 ovarian 102% | OVCAR-5 ovarian 113% | OVCAR-4 ovarian 111% | SK-OV-3 ovarian 103% | IGROV1 ovarian 113% | OVCAR-3 ovarian 107% | HS 578T breast 102% | NCI/ADR-RES ovarian 96.4% | T-47D breast 102% | BT-549 breast 111% | MDA-MB-435 melanoma 112% | SW-620 colon 108% | MCF7 breast 87.8% | HCT-116 colon 97.2% | HCC-2998 colon 82.7% | KM12 colon 108%

COc1cc(/C=N/NC(=O)CCN2c3ccccc3Sc3ccccc32)cc(OC)c1OC
inactive: SR leukemia 72% | RPMI-8226 leukemia 54.7% | OVCAR-8 ovarian 86.5% | OVCAR-5 ovarian 89% | OVCAR-4 ovarian 68.3% | SK-OV-3 ovarian 105% | IGROV1 ovarian 91.2% | OVCAR-3 ovarian 99.5% | HS 578T breast 93.7% | NCI/ADR-RES ovarian 87.6% | T-47D breast 41.5% | BT-549 breast 88.6% | MDA-MB-435 melanoma 87.4% | SW-620 colon 90.8% | MCF7 breast 97.3% | HCT-116 colon 80.1% | HCC-2998 colon 113% | KM12 colon 81.4%
